# According to PubChem BioAssay (Tox21):
# Results filed as inconclusive are left out. Where a call stands in place of a potency, no number is given. The source made the active and inactive calls. Unless noted, the call rests on the fitted dose curve; in most records, active means well fitted curve in the direction sought with a large enough effect in the repeat runs; inconclusive means weak or mixed curves; inactive means no such curve, though single readings can be large; an effect the other way counts as inactive or inconclusive.
# Legend:
# [1] = qHTS assay to identify small molecule antagonists of the estrogen receptor alpha (ER-alpha) signaling pathway using the BG1 cell line in the presence of 0.1 nM 17-beta-estradiol - cell viability counter screen (AID 1259241); further: nearly all actives have a fitted effect of over 40% in size
# Summary of the method: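 Following 5 days in phenol red-free medium with charcoal-stripped serum, VM7Luc4E2 cells received test compounds alongside 0.1 nM 17beta-estradiol (final) at 37C for 22 hr. Live cells were then quantified via protease-substrate fluorescence.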
# [2] = qHTS assay to identify small molecule antagonists of the androgen receptor (AR) signaling pathway using the MDA cell line in the presence of 0.5 nM R1881 - cell viability counter screen (AID 1259242); further: nearly all actives have a fitted effect of over 45% in size
# Summary of the method: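 Concentration-response screen of compounds for toxicity in MDA-kb2 reporter cells: 16 hr at 37C with 0.5 nM R1881, endpoint live-cell protease fluorescence measured in the reporter wells.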
# [3] = qHTS assay to identify small molecule phospholipidosis (PLD) inducers (AID 1259344; active means well fitted curve in the direction sought with a large enough effect; an effect the other way counts as inactive or inconclusive)
# Summary of the method: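 Read-out is LipidTOX Red fluorescence (ex 595/em 615) imaged in HepG2 cells after 24 h compound exposure at 37 C, with Hoechst nuclear counterstain (ex 352/em 461) allowing per-cell normalisation.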
# [4] = qHTS assay to identify small molecule HDAC inhibitors (AID 1259364);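 further: wild-type HCT-116 cells with endogenous class I/II HDAC activity; top concentration of the series differs between compounds; nearly all actives have a fitted effect of over 45% in size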
# Summary of the method: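 Screening used wild-type human colon HCT-116 cells incubated overnight, dosed with compounds for 2 hours, and assayed with a homogeneous luminogenic HDAC I/II reagent for 30 minutes at room temperature.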
# [5] = qHTS assay to identify small molecule HDAC inhibitors - cell viability counter screen (AID 1259365); further: series mostly up to about 92 µM; nearly all actives have a fitted effect of over 50% in size
# Summary of the method: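 HCT-116 wild-type, overnight attachment; 2hr drug exposure, 37C; CellTiter-Glo luminescent ATP readout after 30min RT.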
# [6] = qHTS assay to identify small molecule agonists of the sonic hedgehog signaling (Shh) pathway - cell viability counter screen (AID 1259366); further: nearly all actives have a fitted effect of over 50% in size
# Summary of the method: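 Compounds in DMSO were pin-transferred onto 3T3 Gli1-Luc cells that had settled 4hr; plates then stood 24hr at 37C and 5% CO2. One hour before the end, CellTiter-Fluor was added and fluorescence recorded.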
# [7] = qHTS assay to identify small molecule antagonists of the sonic hedgehog signaling (Shh) pathway - cell viability counter screen (AID 1259367); further: nearly all actives have a fitted effect of over 55% in size
# Summary of the method: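 Fluorescence read-out (CellTiter-Fluor, 1 hr at 37C) taken after 23 hr compound treatment of 3T3 Gli1-Luc cells stimulated with conditioned medium. Cells were seeded at 2,000 per well and pre-incubated 4 hr.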
# [8] = qHTS assay to identify small molecule agonists of the sonic hedgehog signaling (Shh) pathway (AID 1259368; calls by dose curve;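 further: NIH/3T3-derived 3T3Gli1-Luc cells carrying a stable Gli1-driven firefly luciferase reporter; series mostly up to about 92 µM; nearly all actives have a fitted effect of over 15% in size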)
# Summary of the method: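 Hedgehog pathway agonism scored by increased firefly luciferase luminescence in 3T3Gli1-Luc cells treated 24 hr at 37 C; detection used a 30 min room-temperature reagent incubation.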
# [9] = qHTS assay to identify small molecule antagonists of the sonic hedgehog signaling (Shh) pathway (AID 1259369; calls by dose curve; further: nearly all actives have a fitted effect of over 45% in size; further: potency means the concentration at half of the fitted maximal effect)
# Summary of the method: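 NIH/3T3 stable Gli1-Luc clone, 2,000 cells/well, 4hr settle; cpd + conditioned medium 24hr; Luc reagent 30min RT; luminescence.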
# [10] = molecular target: Estrogen receptor beta (Homo sapiens) (UniProt Q92731); assay: qHTS assay to identify small molecule agonists of the estrogen receptor beta (ER-beta) signaling pathway (AID 1259377; active means well fitted activation curve with a large enough effect in the signal ratio in the repeat runs, not every such curve was filed as active; the % refers to the signal ratio)
# Summary of the method: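 qHTS in ER-beta-UAS-bla HEK293T cells: 6 hr settling, then 16 hr compound at 37C, then LiveBLAzer substrate 2 h at RT before fluorescence reading.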
# [11] = molecular target: Estrogen receptor beta (Homo sapiens) (UniProt Q92731); assay: qHTS assay to identify small molecule antagonists of the estrogen receptor beta (ER-beta) signaling pathway (AID 1259378; active means well fitted inhibition curve with a large enough effect in the signal ratio in the repeat runs, not every such curve was filed as active; the % refers to the signal ratio)
# Summary of the method: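 ER-beta-UAS-bla HEK293T cells in 2% charcoal-stripped FBS medium treated with compound plus 1nM final 17-beta-estradiol for 16 hr at 37C. Beta-lactamase reporter read by FRET substrate fluorescence after 2 hours at room temperature.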
# [12] = qHTS assay to identify small molecule agonists of the androgen receptor (AR) signaling pathway in the presence of an antagonist - cell viability counter screen (AID 1259379);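 further: MDA-kb2 human breast cancer cells carrying an MMTV luciferase reporter; series mostly up to about 92 µM; nearly all actives have a fitted effect of over 25% in size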
# Summary of the method: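 MDA-kb2 viability measured by CellTiter-Fluor fluorescence in the same wells as the luciferase signal; nilutamide 3.0uM final; 15-point compound titration; 16 hr at 37C.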
# [13] = qHTS assay to identify small molecule antagonists of the estrogen receptor beta (ER-beta) signaling pathway - cell viability counter screen (AID 1259382); further: series mostly up to about 92 µM; nearly all actives have a fitted effect of over 55% in size
# Summary of the method: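 Readout: luminescence, CellTiter-Glo, same wells as bla assay. System: ER-beta-UAS-bla GripTite HEK293T, 2% charcoal-stripped FBS. Exposure: compounds plus 1nM 17-beta-estradiol, 16 hr, 37C.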
# [14] = molecular target: Estrogen receptor (Homo sapiens) (UniProt P03372); assay: qHTS assay to identify small molecule antagonists of the estrogen receptor alpha (ER-alpha) signaling pathway using the BG1 cell line in the presence of 0.1 nM 17-beta-estradiol (AID 1259244); further: nearly all actives have a fitted effect of over 50% in size
# Summary of the method: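 Compounds were tested against 0.1 nM (final) 17beta-estradiol in VM7Luc4E2 cells, which express full-length ER-alpha and an ERE-luciferase reporter; luminescence was recorded following 22 h exposure.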
# [15] = qHTS assay to identify small molecule agonists of the estrogen receptor beta (ER-beta) signaling pathway - cell viability counter screen (AID 1259380); further: nearly all actives have a fitted effect of over 30% in size
# Summary of the method: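 Measured: luminescence from CellTiter-Glo after 30 min at room temperature, added to wells already read for the LiveBLAzer FRET reporter (2 hr substrate); ER-beta-UAS-bla HEK293T cells had 16 hr compound treatment at 37C, 5% CO2.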
# [16] = molecular target: Estrogen receptor (Homo sapiens) (UniProt P03372); assay: qHTS assay to identify small molecule agonists of the estrogen receptor alpha (ER-alpha) signaling pathway in the presence of an antagonist (AID 1259383; calls by dose curve; further: top concentration of the series differs between compounds; nearly all actives have a fitted effect of over 15% in size)
# Summary of the method: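 Quantitative HTS confirmation: compounds titrated at 15 concentrations onto estrogen-deprived VM7Luc4E2 cells carrying a four-ERE luciferase construct, with ICI-182,780 present at 10.0nM final. Signal is luminescence after 22hr exposure.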
# [17] = qHTS assay to identify small molecule agonists or antagonists of the thyroid stimulating hormone receptor (TSHR) signaling pathway - wild type cell line counter screen (AID 1259384; calls by dose curve)
# Summary of the method: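 Wild-type Hek293 cells, 800/well, 18 h at 37C, then compound with Ro20-1724 for 30 min RT. cAMP by HTRF (cAMP-d2/anti-cAMP cryptate), 1 h RT, fluorescence read. 15 concentrations, triplicates.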
# [18] = molecular target: Thyrotropin receptor (Homo sapiens) (UniProt P16473); assay: qHTS assay to identify small molecule antagonists of the thyroid stimulating hormone receptor (TSHR) signaling pathway (AID 1259385; calls by dose curve; further: nearly all actives have a fitted effect of over 20% in size)
# Summary of the method: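 TSHR-HEK293 cells (800/well) plated 18 h, then compounds with Ro20-1724 and TSH at 1.5 ng/mL final, 30 min at room temperature. cAMP quantified by HTRF (cAMP-d2/anti-cAMP-cryptate, 1 h); 15 concentrations in triplicate.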
# [19] = molecular target: Androgen receptor (Homo sapiens) (UniProt P10275); assay: qHTS assay to identify small molecule agonists of the androgen receptor (AR) signaling pathway in the presence of an antagonist (AID 1259381; calls by dose curve; further: nearly all actives have a fitted effect of over 15% in size)
# Summary of the method: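 Luminescent ONE-Glo read, 30min at room temperature, follows 16hr compound exposure (15 concentrations) of MDA-kb2 cells at 37C, 0% CO2, with nilutamide added at 3.0uM final.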
# [20] = molecular target: Androgen receptor (Homo sapiens) (UniProt P10275); assay: qHTS assay to identify small molecule antagonists of the androgen receptor (AR) signaling pathway using the MDA cell line in the presence of 0.5 nM R1881 (AID 1259243); further: nearly all actives have a fitted effect of over 50% in size
# Summary of the method: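 With R1881 held at 0.5 nM (final), compound effects on MMTV-luciferase expression in MDA-kb2 cells were scored by luminescence after a 16 hr, 37C incubation.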
# Sequence of Estrogen receptor (Homo sapiens) (P03372 whole entry, looked up): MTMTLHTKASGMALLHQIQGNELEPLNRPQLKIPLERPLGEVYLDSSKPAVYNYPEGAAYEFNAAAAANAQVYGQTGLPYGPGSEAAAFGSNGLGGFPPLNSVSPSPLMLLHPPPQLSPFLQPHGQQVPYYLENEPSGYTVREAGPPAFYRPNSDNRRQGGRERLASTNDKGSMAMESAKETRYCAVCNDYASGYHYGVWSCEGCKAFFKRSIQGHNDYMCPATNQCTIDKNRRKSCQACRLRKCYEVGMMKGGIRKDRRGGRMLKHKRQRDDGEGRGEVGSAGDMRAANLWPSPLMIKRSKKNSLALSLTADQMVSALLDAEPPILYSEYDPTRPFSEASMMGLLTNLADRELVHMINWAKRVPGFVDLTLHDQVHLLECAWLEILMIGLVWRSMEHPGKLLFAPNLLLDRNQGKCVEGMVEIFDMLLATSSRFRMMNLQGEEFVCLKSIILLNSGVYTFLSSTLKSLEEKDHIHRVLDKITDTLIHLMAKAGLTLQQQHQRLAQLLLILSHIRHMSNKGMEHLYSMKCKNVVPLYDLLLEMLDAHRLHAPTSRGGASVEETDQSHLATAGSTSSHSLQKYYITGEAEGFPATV
# Sequence of Androgen receptor (Homo sapiens) (P10275 whole entry, looked up): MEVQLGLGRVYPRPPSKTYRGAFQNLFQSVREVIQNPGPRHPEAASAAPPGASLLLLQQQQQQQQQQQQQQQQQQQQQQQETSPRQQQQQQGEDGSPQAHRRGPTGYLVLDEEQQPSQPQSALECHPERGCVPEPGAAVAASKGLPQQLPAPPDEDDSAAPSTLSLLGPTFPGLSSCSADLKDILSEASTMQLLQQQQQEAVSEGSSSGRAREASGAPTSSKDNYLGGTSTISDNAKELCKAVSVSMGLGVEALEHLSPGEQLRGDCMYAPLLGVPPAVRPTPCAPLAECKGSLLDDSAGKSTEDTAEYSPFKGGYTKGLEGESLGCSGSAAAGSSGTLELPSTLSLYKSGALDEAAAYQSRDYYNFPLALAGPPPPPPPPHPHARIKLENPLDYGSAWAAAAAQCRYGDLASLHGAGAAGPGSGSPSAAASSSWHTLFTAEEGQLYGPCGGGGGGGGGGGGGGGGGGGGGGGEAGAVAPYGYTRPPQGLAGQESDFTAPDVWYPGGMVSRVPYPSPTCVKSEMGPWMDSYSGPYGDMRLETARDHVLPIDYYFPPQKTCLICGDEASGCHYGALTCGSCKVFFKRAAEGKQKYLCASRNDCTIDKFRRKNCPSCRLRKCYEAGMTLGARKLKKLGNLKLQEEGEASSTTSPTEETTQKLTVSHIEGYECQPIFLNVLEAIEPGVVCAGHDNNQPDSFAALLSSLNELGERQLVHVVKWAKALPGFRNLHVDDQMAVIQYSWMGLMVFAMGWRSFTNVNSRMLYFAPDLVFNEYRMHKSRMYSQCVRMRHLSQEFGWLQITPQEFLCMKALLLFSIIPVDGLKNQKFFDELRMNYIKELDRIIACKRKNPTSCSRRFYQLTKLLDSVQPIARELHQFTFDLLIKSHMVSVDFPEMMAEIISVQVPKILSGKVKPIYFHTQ
# Sequence of Thyrotropin receptor (Homo sapiens) (P16473 whole entry, looked up): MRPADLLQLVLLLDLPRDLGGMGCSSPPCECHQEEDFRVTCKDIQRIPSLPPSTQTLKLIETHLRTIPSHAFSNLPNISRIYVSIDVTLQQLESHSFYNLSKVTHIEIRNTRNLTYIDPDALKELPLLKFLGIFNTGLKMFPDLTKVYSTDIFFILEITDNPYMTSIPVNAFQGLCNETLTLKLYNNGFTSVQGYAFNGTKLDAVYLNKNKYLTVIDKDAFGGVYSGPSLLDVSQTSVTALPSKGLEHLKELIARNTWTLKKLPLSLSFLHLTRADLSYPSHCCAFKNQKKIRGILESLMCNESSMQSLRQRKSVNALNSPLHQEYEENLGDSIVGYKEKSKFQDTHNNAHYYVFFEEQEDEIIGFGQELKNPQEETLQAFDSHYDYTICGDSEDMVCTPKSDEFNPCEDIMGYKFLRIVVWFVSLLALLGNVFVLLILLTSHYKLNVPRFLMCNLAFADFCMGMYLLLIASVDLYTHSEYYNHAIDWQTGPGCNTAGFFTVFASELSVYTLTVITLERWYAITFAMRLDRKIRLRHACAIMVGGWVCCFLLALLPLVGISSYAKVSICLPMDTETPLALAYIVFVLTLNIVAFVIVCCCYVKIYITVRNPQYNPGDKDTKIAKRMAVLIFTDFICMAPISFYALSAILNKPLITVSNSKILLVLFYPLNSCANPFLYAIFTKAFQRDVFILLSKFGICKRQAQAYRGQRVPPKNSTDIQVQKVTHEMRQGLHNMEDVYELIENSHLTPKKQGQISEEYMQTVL
# Sequence of Estrogen receptor beta (Homo sapiens) (Q92731 whole entry, looked up): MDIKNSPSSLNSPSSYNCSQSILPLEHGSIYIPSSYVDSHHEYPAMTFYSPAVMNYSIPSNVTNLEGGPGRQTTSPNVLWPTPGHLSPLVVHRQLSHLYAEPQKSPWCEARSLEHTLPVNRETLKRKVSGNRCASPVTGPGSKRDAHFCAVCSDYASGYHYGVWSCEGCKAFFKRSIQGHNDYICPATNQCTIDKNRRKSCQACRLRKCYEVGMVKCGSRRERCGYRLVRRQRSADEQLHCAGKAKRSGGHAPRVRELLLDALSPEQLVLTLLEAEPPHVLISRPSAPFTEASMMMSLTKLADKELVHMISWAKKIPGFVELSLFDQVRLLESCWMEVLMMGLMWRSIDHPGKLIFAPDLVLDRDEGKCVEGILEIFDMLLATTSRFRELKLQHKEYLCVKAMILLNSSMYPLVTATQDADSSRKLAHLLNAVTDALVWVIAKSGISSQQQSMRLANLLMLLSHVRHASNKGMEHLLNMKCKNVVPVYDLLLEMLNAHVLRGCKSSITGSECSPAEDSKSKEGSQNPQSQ
Structure (SMILES),outcome [1],outcome [2],outcome [3],Potency [4],outcome [5],Potency [6],Potency [7],outcome [8],Potency [9],outcome [10],Potency [11],Potency [12],Potency [13],Potency [14],Potency [15],Potency [16],Potency [17],Potency [18],Potency [19],Potency [20]
C[C@]12CC[C@H]3[C@@H](CC=C4C[C@@H](O)CC[C@@]43C)[C@@H]1CC[C@@H]2O,inactive,inactive,inactive,inactive,inactive,inactive,inactive,inactive,inactive,inactive,inactive,inactive,inactive,–,–,–,–,–,–,–
CC(=O)C(Cl)Cl,inactive,inactive,–,inactive,inactive,inactive,–,inactive,inactive,–,–,inactive,inactive,inactive,inactive,inactive,inactive,inactive,–,–
CCN(CC)c1nc(C)cc(OP(=S)(OC)OC)n1,inactive,inactive,–,inactive,inactive,inactive,–,inactive,–,inactive,inactive,inactive,inactive,inactive,–,inactive,–,inactive,–,–
Nc1n[nH]c(N)n1,inactive,inactive,–,inactive,inactive,inactive,inactive,inactive,inactive,inactive,inactive,–,inactive,–,inactive,–,inactive,inactive,–,–
O=C(Cc1ccccc1)OCc1ccccc1,inactive,inactive,–,–,inactive,inactive,inactive,inactive,inactive,inactive,inactive,inactive,inactive,inactive,–,inactive,inactive,inactive,–,–
Nc1c(Br)cc([N+](=O)[O-])cc1[N+](=O)[O-],inactive,inactive,–,inactive,inactive,–,inactive,inactive,31 µM (active),–,–,–,inactive,inactive,–,inactive,inactive,inactive,inactive,–
CN1CCN(C(=O)O[C@H]2c3nccnc3C(=O)N2c2ccc(Cl)cn2)CC1,inactive,inactive,inactive,inactive,inactive,inactive,inactive,inactive,inactive,inactive,inactive,inactive,inactive,–,inactive,–,inactive,inactive,–,–
Cc1cc(C)c(C(=O)P(=O)(C(=O)c2c(C)cc(C)cc2C)c2ccccc2)c(C)c1,inactive,inactive,–,inactive,inactive,inactive,–,inactive,inactive,–,–,inactive,inactive,inactive,inactive,inactive,inactive,inactive,–,–
C=C(C)[C@@H]1CC=C(C=O)CC1,inactive,inactive,–,inactive,inactive,inactive,–,inactive,inactive,–,–,inactive,inactive,inactive,inactive,inactive,inactive,inactive,–,–
OC(c1ccc(F)cc1)(c1cncnc1)c1ccccc1Cl (stereo unspecified),inactive,inactive,–,inactive,inactive,inactive,–,inactive,–,–,–,inactive,inactive,inactive,inactive,inactive,–,inactive,–,–
Cc1cc(C)nc(Nc2ccccc2)n1,inactive,inactive,–,–,inactive,inactive,inactive,inactive,inactive,–,–,inactive,inactive,inactive,inactive,inactive,inactive,inactive,–,–
CCS(=O)(=O)CCSP(=O)(OC)OC,inactive,inactive,–,inactive,inactive,–,inactive,inactive,inactive,–,–,inactive,inactive,–,inactive,–,inactive,inactive,–,–
COc1cc(OC)nc(Sc2cccc(Cl)c2C(=O)O)n1,inactive,inactive,–,inactive,inactive,inactive,–,inactive,inactive,–,–,inactive,inactive,–,–,–,inactive,inactive,–,–
O=[N+]([O-])c1cccc(O)c1,inactive,inactive,–,inactive,inactive,inactive,inactive,inactive,inactive,–,–,inactive,inactive,–,inactive,–,inactive,inactive,–,–
NC(=O)c1cc([N+](=O)[O-])cc([N+](=O)[O-])c1,–,inactive,inactive,inactive,inactive,inactive,inactive,inactive,inactive,–,inactive,inactive,inactive,inactive,–,inactive,inactive,inactive,–,–
COP(=S)(OC)Oc1ccc(S(N)(=O)=O)cc1,–,inactive,inactive,inactive,inactive,inactive,inactive,inactive,inactive,inactive,inactive,inactive,inactive,inactive,inactive,inactive,inactive,inactive,–,–
CC(C1CC1)C(O)(Cn1cncn1)c1ccc(Cl)cc1 (stereo unspecified),inactive,inactive,–,inactive,inactive,inactive,inactive,–,–,–,inactive,inactive,inactive,–,–,–,inactive,inactive,–,–
CC1CCCCC1NC(=O)Nc1ccccc1 (stereo unspecified),inactive,inactive,–,–,inactive,inactive,–,inactive,inactive,–,inactive,inactive,inactive,–,inactive,inactive,inactive,inactive,–,–
Clc1ccccc1N1CCNCC1,–,inactive,–,inactive,inactive,inactive,inactive,inactive,inactive,inactive,inactive,inactive,inactive,inactive,–,inactive,inactive,inactive,inactive,inactive
C[C@@H]1CN(C2CCC(C#N)(c3ccc(F)cc3)CC2)CC[C@]1(C(=O)O)c1ccccc1 (stereo partly specified),–,inactive,inactive,inactive,inactive,inactive,–,–,inactive,inactive,inactive,inactive,inactive,inactive,inactive,inactive,inactive,inactive,–,–
